This note sets out measurements from PubChem BioAssay (NCI).

The panel holds about 83,000 compounds, 20% with a hit somewhere; the sample as a whole holds those more often.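 How to read the values: 0–100, growth inhibition (40 = 60% inhibited); 0, no net growth; -100 to 0, cell death (-40 = 40% of starting cells died; -100 = all dead).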 Unmarked numbers belong to inactive results. Calls of active or inactive are those of the source. How the source made its calls: active means growth percent below 10; inactive means the rest.

Holding throughout (test): NCI-60 one-dose screen, 48 h (100 = growth as untreated, 0 = no growth, -100 = all killed)
One test has as its system NCI-H23 lung. The following applies: 10 µM unless noted.
Another test concerns NCI-H226 lung. The following applies: 10 µM unless noted.
Another test concerns NCI-H322M lung. As to conditions: 10 µM unless noted.
The test system of a further test is HOP-62 NSCLC. As to conditions: 10 µM unless noted.
The test system of another test is NCI-H460 lung. The following applies: 10 µM unless noted.
In a further test the test system is HOP-92 NSCLC. As to conditions: 10 µM.
The subject of another test is NCI-H522 lung. As to conditions: 10 µM unless noted.
Another test has as its system A549/ATCC NSCLC. As to conditions: 10 µM unless noted.
The subject of a further test is 786-0 renal. As to conditions: 10 µM unless noted.
The subject of the next test is COLO 205 colon. As to conditions: 10 µM unless noted.
The next test concerns DU-145 prostate. As to conditions: 10 µM unless noted.
Another test concerns K-562 leukemia. The following applies: 10 µM unless noted.
The subject of another test is MALME-3M melanoma. The following applies: 10 µM unless noted.
Another test relates to MDA-MB-231 breast. As to conditions: 10 µM unless noted.
Another test has as its system SF-268 CNS. The following applies: 10 µM unless noted.
Another test deals with SF-295 CNS. As to conditions: 10 µM unless noted.
A further test relates to SF-539 CNS. As to conditions: 10 µM unless noted.
A further test concerns UACC-257 melanoma. As to conditions: 10 µM unless noted.

As to `COc1ccc(NC(=O)Nc2ccc3c(ccn3C(=O)c3cccc(F)c3)c2)cc1`, the growth is 72.5% in the test on NCI-H23 lung; 69.2% in the test on NCI-H226 lung; 95.1% in the test with NCI-H322M lung; 91% in the test with HOP-62 NSCLC; 31.7% in the test on NCI-H460 lung; 71.6% in the test with HOP-92 NSCLC. Further, the growth is 78.6% in the test on NCI-H522 lung; 53.9% with A549/ATCC NSCLC; 58.2% with 786-0 renal; 104% in the test with COLO 205 colon; 84.5% with DU-145 prostate; 86.1% in the test on K-562 leukemia. Also, the growth in the test with MALME-3M melanoma is 34.2%; in the test on MDA-MB-231 breast it was 78.6%; with SF-268 CNS it was 85.3%; in the test with SF-295 CNS, 90.4%; with SF-539 CNS, 52%; in the test with UACC-257 melanoma, 84.2%.
As for `N#Cc1cccc(CN2CCC3=C(C2)C(=O)N(Cc2ccc(Cl)cc2)C2=NCCN23)c1`, the growth in the test with NCI-H23 lung was 30.8%; with NCI-H226 lung it was 35%; with NCI-H322M lung, 50.8%; in the test with HOP-62 NSCLC it was 31.8%; with NCI-H460 lung, 15%; in the test with HOP-92 NSCLC it was 29%. Moreover, the growth is 23.1% in the test on NCI-H522 lung; 27.2% in the test on A549/ATCC NSCLC; 44.7% with 786-0 renal; -41% (active) with COLO 205 colon; 28.5% in the test with DU-145 prostate; 23.3% with K-562 leukemia. Moreover, the growth was 50.4% in the test on MALME-3M melanoma; 31.7% with MDA-MB-231 breast; 36% with SF-268 CNS; 8.53% (active) with SF-295 CNS; 41.7% in the test on SF-539 CNS; 10.7% in the test with UACC-257 melanoma.
Consider `COc1ccc([C@H]2c3[nH]c4ccccc4c3C[C@H]3C(=O)N(C4CCN(Cc5c(Cl)cccc5Cl)CC4)CC(=O)N23)c(OC)c1`, for which the growth is 98% with NCI-H23 lung; 92.9% in the test on NCI-H226 lung; 94.5% in the test on NCI-H322M lung; 93.2% in the test on HOP-62 NSCLC; 99.1% in the test on NCI-H460 lung; 79.4% with HOP-92 NSCLC. For the same compound, the growth in the test on NCI-H522 lung is 87.2%; with A549/ATCC NSCLC, 91.1%; in the test with 786-0 renal it was 101%; in the test on COLO 205 colon it was 109%; in the test on DU-145 prostate, 110%; in the test on K-562 leukemia, 92.7%. The growth in the test on MALME-3M melanoma is 90.6%; in the test on MDA-MB-231 breast it was 93%; in the test on SF-268 CNS, 85.6%; with SF-295 CNS, 106%; in the test with SF-539 CNS, 101%; in the test on UACC-257 melanoma, 116%.
Turning to `Nc1ncc(-c2ccc3ncnc(Nc4cccc(Cl)c4F)c3c2)cn1`, the growth is 72.8% with NCI-H23 lung; 66.6% with NCI-H226 lung; 11% in the test on NCI-H322M lung; 47.5% in the test on HOP-62 NSCLC; 62.2% in the test with NCI-H460 lung; 31.3% in the test with HOP-92 NSCLC. Besides, the growth is 32.2% in the test on NCI-H522 lung; 51.9% in the test with A549/ATCC NSCLC; 43.5% in the test on 786-0 renal; 86.4% in the test with COLO 205 colon; 48.9% with DU-145 prostate; 80.5% in the test on K-562 leukemia. Further, the growth in the test with MALME-3M melanoma was 49.3%; with MDA-MB-231 breast, 55.3%; with SF-268 CNS it was 53.8%; with SF-295 CNS it was 44.9%; in the test on SF-539 CNS, 68.4%; in the test on UACC-257 melanoma, 89.4%.
Regarding `COc1cc(/C=C2\C(=O)Nc3ccccc32)ccc1OCc1ccc(Cl)cc1`, the growth is 93.3% in the test on NCI-H23 lung; 96.6% in the test on NCI-H226 lung; 99.7% in the test on NCI-H322M lung; 101% in the test on HOP-62 NSCLC; 41.1% in the test on NCI-H460 lung; 112% in the test on HOP-92 NSCLC. The growth is 95.8% in the test with NCI-H522 lung; 107% in the test on A549/ATCC NSCLC; 106% with 786-0 renal; 116% with COLO 205 colon; 98.7% with DU-145 prostate; 98.5% in the test with K-562 leukemia. For the same compound, the growth was 95.5% with MALME-3M melanoma; 99% in the test with MDA-MB-231 breast; 98.6% in the test with SF-268 CNS; 103% with SF-295 CNS; 98% with SF-539 CNS; 125% in the test on UACC-257 melanoma.
For the compound `COc1ccc(COc2ccc(/C=C3\C(=O)Nc4ccccc43)cc2OC)cc1`, the growth in the test with NCI-H23 lung is 103%; with NCI-H226 lung, 103%; in the test with NCI-H322M lung it was 106%; with HOP-62 NSCLC, 100%; in the test with NCI-H460 lung it was 103%; in the test with HOP-92 NSCLC, 101%. In addition, the growth with NCI-H522 lung was 93.4%; in the test on A549/ATCC NSCLC it was 109%; in the test on 786-0 renal, 105%; with COLO 205 colon, 123%; with DU-145 prostate, 109%; with K-562 leukemia it was 101%. In addition, the growth in the test with MALME-3M melanoma is 99.7%; in the test on MDA-MB-231 breast, 99.9%; with SF-268 CNS it was 103%; with SF-295 CNS, 103%; with SF-539 CNS it was 95.9%; with UACC-257 melanoma it was 116%.
